Results taken from PubChem BioAssay (Tox21).
Values without a mark were called inactive. Active and inactive are the calls of the source. Calls come from the whole dose curve; as a rule, active = well fitted activation curve with a large enough effect in the repeat runs; inconclusive = weak or mixed curves; inactive = flat fitted curve, though single readings scatter.

These compounds were tested against Androgen receptor (Homo sapiens) (UniProt P10275) (assay: qHTS assay to identify small molecule agonists of the androgen receptor (AR) signaling pathway using the MDA cell line (AID 743040; note: nearly all actives have a fitted effect of over 20% in size)). Conditions: MDA-kb2 AR-luc cells, MMTV luciferase, 16 h; series mostly up to 70.3 µM; activity change: at the top concentration.
Text: National Center for Advancing Translational Sciences [NCATS]
NIH Chemical Genomics Center [NCGC]
U.S. Environmental Protection Agency [EPA]
National Institutes of Environmental Health Sciences [NIEHS]
National Toxicology Program [NTP]
U.S. Food and Drug Administration [FDA]
Androgen receptor (AR), a nuclear hormone receptor, plays a critical role in AR-dependent prostate cancer and other androgen related diseases. Endocrine disrupting chemicals (EDCs) and their interactions with steroid hormone receptors like AR may cause disruption of normal endocrine function as well as interfere with metabolic homeostasis, reproduction, developmental and behavioral functions. To identify the compounds that activate AR signaling, MDA-kb2 AR-luc cell line (from ATCC, deposited by Wilson et al.) was used to screen the Tox21 10K compound library. MDA-kb2 AR-luc cell line is human breast carcinoma cell line that was stably transfected with a luciferase reporter gene under control of the MMTV promoter containing response elements for both androgen receptor (AR) and glucocorticoid receptor (GR).
Tox21 Assay Protocol Summary:
MDA-kb2 AR-luc cells were dispensed at 3,000 cells/5 uL/well of culture medium into white wall/solid-bottom 1536-well plates using a Multidrop Combi (ThermoFisher Scientific, Waltham, MA) dispenser. After the assay plates were incubated at 37C and 0% CO2 for 5 h, 23 nL of compounds dissolved in DMSO, positive controls or DMSO only was transferred to the assay plate by a Pintool station (Kalypsys, San Diego, CA). The plates were incubated at 37C and 0% CO2 for 16 h. Then 4 uL of ONE-Glo reagent (Promega, Madison, WI) was added to each plate using a Bioraptr Flying Reagent Dispenser (FRD) workstation (Beckman Coulter, Indianapolis, IN, USA) and luminescence was quantified on a ViewLux (PerkinElmer, Shelton, CT) plate reader after 30 min incubation at room temperature.
% is set by controls: 0 for no effect and ±100 for the full control effect; potency is the fitted concentration of half-maximal effect.

Chain of Androgen receptor (Homo sapiens) (P10275 whole entry, looked up): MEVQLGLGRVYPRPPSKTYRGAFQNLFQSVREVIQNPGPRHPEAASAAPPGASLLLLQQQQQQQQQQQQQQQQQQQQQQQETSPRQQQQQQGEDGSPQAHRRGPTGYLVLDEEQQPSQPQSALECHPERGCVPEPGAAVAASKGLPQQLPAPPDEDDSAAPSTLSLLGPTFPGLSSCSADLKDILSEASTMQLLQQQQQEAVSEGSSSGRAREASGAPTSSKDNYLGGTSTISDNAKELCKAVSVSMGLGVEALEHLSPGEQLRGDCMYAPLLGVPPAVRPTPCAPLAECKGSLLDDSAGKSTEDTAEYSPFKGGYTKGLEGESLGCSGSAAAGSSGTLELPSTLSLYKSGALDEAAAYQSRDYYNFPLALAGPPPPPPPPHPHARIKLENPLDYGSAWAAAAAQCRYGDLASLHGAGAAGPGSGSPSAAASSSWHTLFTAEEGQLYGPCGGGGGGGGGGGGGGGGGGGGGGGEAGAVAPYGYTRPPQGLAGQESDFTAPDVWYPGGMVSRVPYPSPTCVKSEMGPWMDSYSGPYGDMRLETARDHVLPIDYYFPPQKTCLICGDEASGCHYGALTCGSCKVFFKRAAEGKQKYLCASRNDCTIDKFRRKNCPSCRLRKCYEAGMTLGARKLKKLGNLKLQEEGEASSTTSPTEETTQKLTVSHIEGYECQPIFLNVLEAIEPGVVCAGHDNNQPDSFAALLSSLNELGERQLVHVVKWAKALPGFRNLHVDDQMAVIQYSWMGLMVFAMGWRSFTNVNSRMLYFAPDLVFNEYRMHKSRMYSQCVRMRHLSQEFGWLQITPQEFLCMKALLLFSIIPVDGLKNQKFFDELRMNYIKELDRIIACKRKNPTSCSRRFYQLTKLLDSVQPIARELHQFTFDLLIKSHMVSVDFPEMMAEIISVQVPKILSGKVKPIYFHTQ

Row | Structure (SMILES) | activity change | Potency
1 | COc1ccc(-c2nc3ccc(C4=NNC(=O)CC4C)cc3[nH]2)cc1 (stereo not given) | 21.4% | 
2 | c1ccc(-c2ccccn2)nc1 | 3.17% | 
3 | COC(=O)C1=C(C)NC(COC(N)=O)=C(C(=O)OC(C)C)C1c1cccc(Cl)c1Cl (stereo not given) | -7.09% | 
4 | CN1CCC(=C2c3ccccc3Sc3ccccc32)CC1 | -12.5% | 
5 | CNCCCN1c2ccccc2CCc2ccccc21 | -5.61% [at 32.5 µM, stronger effect = higher value] | 
6 | CC(=O)OC[C@H]1O[C@@H](n2ncc(=O)[nH]c2=O)[C@H](OC(C)=O)[C@@H]1OC(C)=O | 2.42% | 
7 | C[C@@H](c1ncncc1F)C(O)(Cn1cncn1)c1ccc(F)cc1F (stereo not given in full) | -2.39% | 
8 | NCCCN1CCOCC1 | 1.46% | 
9 | COc1ccc(S(=O)(=O)N2C(=O)[C@@](c3ccccc3OC)(N3C[C@H](O)C[C@H]3C(=O)N(C)C)c3cc(Cl)ccc32)c(OC)c1 | -10.3% | 
10 | Nc1ccc(N)c2c1C(=O)c1ccccc1C2=O | -0.629% | 
11 | CN1CCN(C(c2ccccc2)c2ccccc2)CC1 | 0.0205% [at 32.5 µM, stronger effect = higher value] | 
12 | Cc1cccc(C)c1OCC(=O)N[C@@H](Cc1ccccc1)[C@@H](O)C[C@H](Cc1ccccc1)NC(=O)[C@H](C(C)C)N1CCCNC1=O | -8.07% | 
13 | C=C1C(=C/C=C2\CCC[C@]3(C)[C@@H]([C@H](C)/C=C/[C@@H](O)C4CC4)CC[C@@H]23)C[C@@H](O)C[C@@H]1O | -11.5% | 
14 | OC(CN1CCC(Cc2ccc(F)cc2)CC1)c1ccc(Cl)cc1 (stereo not given) | 2.15% | 
15 | O=C1OC(CN2CCOCC2)CN1/N=C/c1ccc([N+](=O)[O-])o1 (stereo not given) | 0.448% [at 32.5 µM, stronger effect = higher value] | 
16 | CCCn1cnc2c1c(=O)n(CCCCC(C)=O)c(=O)n2C | 9.77% | 
17 | C[C@@H]1C[C@H]2O[C@@]3(O[C@@H]2C(C)(C)O)[C@H](O)[C@@]2(C)[C@@H]4CC[C@H]5C(C)(C)[C@@H](O[C@@H]6OC[C@@H](O)[C@H](O)[C@H]6O)CC[C@@]56C[C@@]46CC[C@]2(C)[C@@H]13 | -0.049% | 
18 | C/C(=C(\CCOP(=O)(O)O)SC(=O)c1ccccc1)N(C=O)Cc1cnc(C)nc1N |  | 12700 nM (active)
19 | O=C(O)C1(C(=O)Nc2ccc(Cl)cc2Cl)CC1 | 27.1% | 
20 | Cc1nn(C)c(Oc2ccccc2)c1/C=N/OCc1ccc(C(=O)OC(C)(C)C)cc1 | -11.1% | 

Row | Structure (SMILES) | activity change | Potency
21 | CCCCCC[C@@H](O)C/C=C\CCCCCCCC(=O)OC | 0.0326% [at 95 µM, stronger effect = higher value] | 
22 | CCO[C@H](Cc1ccc(OCCc2ccc(OS(C)(=O)=O)cc2)cc1)C(=O)O | 2.39% | 
23 | CCCCC(=O)OCC(=O)[C@H]1[C@H](C)C[C@H]2[C@@H]3C[C@H](F)C4=CC(=O)C=C[C@]4(C)[C@@]3(F)[C@@H](O)C[C@@]21C |  | 4.7 nM (active)
24 | CC(=O)NO | 3.85% | 
25 | CC(C)CC(=O)C1C(=O)c2ccccc2C1=O | -2.41% | 
26 | O=C1CCCCCCCCCCCC(=O)OCCO1 | -2.86% | 
27 | O=C(c1ccc(F)cc1)C1CCN(CCn2c(=S)[nH]c3ccccc3c2=O)CC1 | 13.7% | 
28 | CN(C)c1ccc(C(c2ccccc2)c2ccc(N(C)C)cc2)cc1 | -3.47% | 
29 | COc1cc(C(=O)OCCCN2CCCN(CCCOC(=O)c3cc(OC)c(OC)c(OC)c3)CC2)cc(OC)c1OC | -7.46% | 
30 | Cc1cccc(Nc2ccccc2)c1 | -0.776% | 
31 | Nc1cccc([N+](=O)[O-])c1 | -4.06% | 
32 | OCCNCc1ccccc1 | 0.0028% | 
33 | CCOC(=O)COC(=O)c1cc(Oc2ccc(C(F)(F)F)cc2Cl)ccc1[N+](=O)[O-] | 1.21% | 
34 | CCCCCCCCCc1ccc(OCCOCCO)cc1 |  | inactive
35 | NCc1ccccc1Sc1ccccc1CO | -4.13% | 
36 | CCC(=O)O[C@]1(C(=O)CCl)[C@@H](C)C[C@H]2[C@@H]3CCC4=CC(=O)C=C[C@]4(C)[C@@]3(F)[C@@H](O)C[C@@]21C |  | 1.9 nM (active)
37 | O=CC1CC=CCC1 (stereo not given) | -0.735% | 
38 | Cc1cc(N)c2cc(NC(=O)Nc3ccc4nc(C)cc(N)c4c3)ccc2n1 | -0.658% | 
39 | CC(COCCO)OCCO (stereo not given) | 1.05% | 
40 | O=[N+]([O-])c1ccc(NCCO)c(OCCO)c1 | 0.988% | 
